The supplement of paper PMC13380429
Values without a mark were called inactive.

Tested on: Vero E6 infected with SARS-CoV-2
Assay: SARS-CoV-2 infection rate relative to infected DMSO; higher = more infection, active = 60 or less
Conditions: 24 h

Row | SMILES | SARS-CoV-2 infection rate
1 | CN1[C@@H]2CC[C@H]1C[C@@H](OC(=O)[C@H](CO)c1ccccc1)C2 [hyoscyamine] (10 µM) | 90.5%
2 | CC(C)(C)NC[C@H](O)COc1nsnc1N1CCOCC1 [timolol] (10 µM) | 98.5%
3 | CCN1CCN(c2ccc(Nc3cc(N(C)C(=O)Nc4c(Cl)c(OC)cc(OC)c4Cl)ncn3)cc2)CC1 (0.833333 µM) | 117%
4 | CCC(=O)NS(=O)(=O)c1ccc(-c2c(-c3ccccc3)noc2C)cc1 [parecoxib] (10 µM) | 106%
5 | CCCN(CCc1cccs1)[C@H]1CCc2c(O)cccc2C1 [rotigotine] (10 µM) | 96.5%
6 | O=C(O)c1cc(O)c2c(Cl)cc(Cl)cc2n1 [5,7-dichlorokynurenic-acid] (10 µM) | 104%
7 | CCc1c(C(=O)NCCc2ccc(N3CCCCC3)cc2)[nH]c2ccc(Cl)cc12 (10 µM) | 124%
8 | NS(=O)(=O)c1nn2cc(-c3ccccc3)nc2s1 (10 µM) | 97.5%
9 | N#CSc1cc(SC#N)c(N)nc1N (0.833333 µM) | 98.5%
10 | Cc1cc(N2CCOCC2)ccc1Nc1nc(NC2CCCCC2)c2nc[nH]c2n1 (10 µM) | 90.5%
11 | CCCCc1nc(Cl)c(C(=O)O)n1Cc1ccc(-c2ccccc2-c2nn[nH]n2)cc1 [carboxylosartan] (10 µM) | 106%
12 | CC(C)NC[C@@H](O)c1ccc(O)c(O)c1 (racemic) [isoprenaline] (0.833333 µM) | 100%
